Measured values reported in PubChem BioAssay AID1159580 (chemical genetic matrix, 2015).
The campaign covered roughly 5,500 compounds. About 2,000 (36%) were called active. Roughly 18% stayed inconclusive and do not appear here. Cut-off read from the data, not from the text of the source: active = normalized growth mostly below about 0.91 (no sharp cut-off); inconclusive = no clear call, values can overlap the other calls; inactive = mostly above about 0.92. The list shows a part of the results.

Experiment: chemical genetic growth profiling, strain panel (AID 1159580);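 note: tested at 20 µM; growth read once vehicle control cultures reached saturation at 30 °C; 1 = growth at the plate median or of vehicle wells; lower values mean less growth of the strain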
Conditions: S. cerevisiae deletion strains, growth OD
[1] = locus YHR030C, strain SLT2, stronger effect = lower value
[2] = locus YHR079C, strain IRE1, stronger effect = lower value
[3] = locus YJL095W, strain BCK1, stronger effect = lower value
[4] = locus YJR066W, strain TOR1, stronger effect = lower value
[5] = locus YLR113W, strain HOG1, stronger effect = lower value
[6] = locus YNL183C, strain NPR1, stronger effect = lower value
[7] = locus YOR231W, strain MKK1, stronger effect = lower value
[8] = locus YPL256C, strain CLN2, stronger effect = lower value

Measured: normalized growth

C=C1CC[C@H](O)C/C1=C/C=C1\CCCC2(C)C1CCC2C(C)CCCC(C)C (stereo partly drawn)
active: [5] 0.843
inactive: [1] 0.874 | [2] 0.925 | [3] 0.893 | [4] 0.943 | [6] 0.915 | [7] 0.896 | [8] 0.846

COc1cccc([C@]2(O)CCCC[C@H]2CN(C)C)c1
inactive: locus YAL021C, strain ccr4, stronger effect = lower value 0.964 | locus YAL026C, strain drs2, stronger effect = lower value 0.968 | locus YAL030W, strain snc1, stronger effect = lower value 0.947 | locus YBL061C, strain skt5, stronger effect = lower value 0.968 | locus YBR009C, strain hhf1, stronger effect = lower value 0.965 | locus YBR023C, strain chs3, stronger effect = lower value 0.977 | locus YBR171W, strain sec66, stronger effect = lower value 0.962 | locus YBR231C, strain swc5, stronger effect = lower value 0.99 | locus YBR279W, strain paf1, stronger effect = lower value 0.975 | locus YCL011C, strain gbp2, stronger effect = lower value 0.972 | locus YCL016C, strain dcc1, stronger effect = lower value 0.973 | locus YCL061C, strain MRC1, stronger effect = lower value 0.987 | locus YCL069W, strain vba3, stronger effect = lower value 0.967 | locus YCR088W, strain abp1, stronger effect = lower value 0.973 | locus YDL005C, strain med2, stronger effect = lower value 0.965 | locus YDL040C, strain nat1, stronger effect = lower value 0.978 | locus YDR001C, strain nth1, stronger effect = lower value 0.963 | locus YDR069C, strain doa4, stronger effect = lower value 0.958 | locus YDR137W, strain rgp1, stronger effect = lower value 0.942 | locus YDR159W, strain sac3, stronger effect = lower value 0.932 | locus YDR195W, strain ref2 0.956 | locus YDR297W, strain sur2, stronger effect = lower value 0.966 | locus YDR334W, strain swr1, stronger effect = lower value 0.928 | locus YDR335W, strain msn5, stronger effect = lower value 0.958 | locus YDR392W, strain spt3, stronger effect = lower value 0.973 | locus YEL003W, strain gim4, stronger effect = lower value 0.971 | locus YEL037C, strain rad23, stronger effect = lower value 0.982 | locus YEL061C, strain CIN8 (second series), stronger effect = lower value 0.968 | locus YER015W, strain faa2, stronger effect = lower value 0.973 | locus YER016W, strain bim1, stronger effect = lower value 0.978 | locus YER111C, strain swi4, stronger effect = lower value 0.974 | locus YER155C, strain BEM2 (second series), stronger effect = lower value 0.97 | locus YFR010W, strain ubp6, stronger effect = lower value 0.955 | locus YGL167C, strain pmr1, stronger effect = lower value 0.967 | locus YGL173C, strain kem1, stronger effect = lower value 0.952 | locus YGL227W, strain vid30, stronger effect = lower value 0.963 | locus YGL240W, strain doc1, stronger effect = lower value 0.947 | locus YGL253W, strain hxk2, stronger effect = lower value 0.988 | locus YHR013C, strain ard1, stronger effect = lower value 0.937 | locus YHR027C, strain rpn1, stronger effect = lower value 0.959 | [1] 0.969 | [2] 0.963 | locus YHR142W, strain chs7, stronger effect = lower value 0.951 | locus YJL092W, strain hpr5, stronger effect = lower value 0.982 | locus YJL095W, strain BCK1 (second series), stronger effect = lower value 0.962 | [3] 1.01 | locus YJL115W, strain asf1, stronger effect = lower value 0.956 | locus YJL129C, strain trk1, stronger effect = lower value 0.983 | locus YJL154C, strain vps35, stronger effect = lower value 0.959 | locus YJL164C, strain tpk1, stronger effect = lower value 0.981 | locus YJL166W, strain qcr8, stronger effect = lower value 0.968 | locus YJL187C, strain SWE1, stronger effect = lower value 0.973 | [4] 0.935 | locus YKL160W, strain elf1, stronger effect = lower value 0.981 | locus YKR026C, strain gcn3, stronger effect = lower value 0.977 | locus YKR091W, strain srl3, stronger effect = lower value 0.98 | locus YLL001W, strain dnm1, stronger effect = lower value 0.981 | locus YLL026W, stronger effect = lower value 0.949 | locus YLL041C, strain sdh2, stronger effect = lower value 0.971 | locus YLR027C, strain aat2, stronger effect = lower value 0.944 | [5] 0.981 | locus YLR221C, strain rsa3, stronger effect = lower value 0.971 | locus YLR258W, strain gsy2, stronger effect = lower value 0.971 | locus YLR262C, strain YPT6 (second series), stronger effect = lower value 0.962 | locus YLR320W, strain mms22, stronger effect = lower value 0.964 | locus YLR342W, strain FKS1, stronger effect = lower value 0.99 | locus YLR357W, strain rsc2, stronger effect = lower value 0.997 | locus YLR370C, strain arc18, stronger effect = lower value 0.974 | locus YLR384C, strain iki3, stronger effect = lower value 0.974 | locus YML120C, strain ndi1, stronger effect = lower value 0.979 | locus YMR058W, strain fet3, stronger effect = lower value 0.978 | locus YMR125W, strain sto1, stronger effect = lower value 0.963 | locus YMR129W, stronger effect = lower value 0.987 | locus YMR205C, strain PFK2, stronger effect = lower value 0.961 | locus YMR231W, strain pep5, stronger effect = lower value 0.967 | locus YNL071W, strain lat1, stronger effect = lower value 0.98 | [6] 0.941 | locus YNL209W, strain ssb2, stronger effect = lower value 0.966 | locus YNL248C, strain rpa49, stronger effect = lower value 0.989 | locus YNL322C, strain KRE1 (second series), stronger effect = lower value 0.97 | locus YNR049C, strain mso1, stronger effect = lower value 0.969 | locus YOR001W, strain rrp6, stronger effect = lower value 0.968 | locus YOR070C, strain gyp1, stronger effect = lower value 0.978 | locus YOR080W, strain dia2, stronger effect = lower value 0.969 | locus YOR083W, strain WHI5, stronger effect = lower value 0.968 | locus YOR106W, strain vam3, stronger effect = lower value 0.969 | [7] 0.96 | locus YOR265W, strain rbl2, stronger effect = lower value 0.978 | locus YOR270C, strain vph1, stronger effect = lower value 0.945 | locus YOR290C, strain snf2, stronger effect = lower value 0.966 | locus YPL051W, strain arl3, stronger effect = lower value 0.987 | locus YPL078C, strain atp4, stronger effect = lower value 0.968 | locus YPL106C, strain sse1, stronger effect = lower value 0.916 | locus YPL240C, strain hsp82, stronger effect = lower value 0.974 | [8] 0.978
